# Experiments:
# Test in all cases: DAPPL (digital affinity profiling via proximity ligation, sequencing); 10 mM Tris-HCl pH 7.5, 50 mM NaCl, 1 mM DTT, 4% glycerol, room temperature, 30 min; GST-TFs on glutathione beads, 16-mer random dsDNA library, 0.1% formaldehyde crosslink after washing; high values mean tight binding
# FEV = biological target: T1, FEV (Homo sapiens, UniProt Q99581 1-238); settings: protein: recombinant; tags: N-terminal GST; dsDNA, one strand shown
# T1 sequence: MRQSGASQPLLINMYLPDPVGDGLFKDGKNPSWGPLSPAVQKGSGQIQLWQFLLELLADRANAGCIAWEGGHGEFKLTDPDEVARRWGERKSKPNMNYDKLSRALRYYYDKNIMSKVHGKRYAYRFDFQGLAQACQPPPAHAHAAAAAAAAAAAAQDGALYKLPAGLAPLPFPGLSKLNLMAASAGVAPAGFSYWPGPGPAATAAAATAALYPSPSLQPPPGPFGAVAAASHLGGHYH
# Outline: (§1)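 Binding signal is each hexamer's read frequency for a factor divided by its frequency in the tag-only sample. The factors were GST-fused human transcription factors from yeast, captured on glutathione beads, DNA-barcoded and pooled with that sample. Pools were incubated with 200 nmole of a random double-stranded 16-mer DNA library in Tris/NaCl/DTT/glycerol buffer at room temperature for 30 min, then washed, crosslinked with 0.1% formaldehyde, proximity-ligated with BsaI/T4 ligase (1 h, 37 °C), PCR-amplified and sequenced on an Illumina NextSeq500.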
# ETV5 = ETV5 (Homo sapiens, UniProt P41161 1-510); settings: protein: recombinant; tags: N-terminal GST; dsDNA, one strand shown
# ETV5, sequence (P41161 whole entry): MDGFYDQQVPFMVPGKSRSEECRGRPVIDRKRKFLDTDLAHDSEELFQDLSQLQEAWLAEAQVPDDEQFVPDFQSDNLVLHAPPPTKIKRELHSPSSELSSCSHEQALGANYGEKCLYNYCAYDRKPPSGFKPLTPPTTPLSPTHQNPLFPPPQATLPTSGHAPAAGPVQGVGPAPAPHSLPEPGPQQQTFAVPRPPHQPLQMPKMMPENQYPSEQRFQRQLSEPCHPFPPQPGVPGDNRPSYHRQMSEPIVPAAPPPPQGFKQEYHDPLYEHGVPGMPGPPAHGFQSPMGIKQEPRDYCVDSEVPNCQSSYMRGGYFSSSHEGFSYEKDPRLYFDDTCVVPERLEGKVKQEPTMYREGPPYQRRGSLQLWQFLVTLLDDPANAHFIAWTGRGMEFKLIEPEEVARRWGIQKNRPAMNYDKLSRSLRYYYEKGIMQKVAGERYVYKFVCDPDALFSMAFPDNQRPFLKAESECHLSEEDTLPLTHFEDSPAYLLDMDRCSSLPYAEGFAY
# Outline: as §1
# HSF1 = HSF1 (Homo sapiens, UniProt Q00613 1-529); settings: protein: recombinant; tags: N-terminal GST; chain copies: 3; dsDNA, one strand shown
# HSF1, sequence (Q00613 whole entry): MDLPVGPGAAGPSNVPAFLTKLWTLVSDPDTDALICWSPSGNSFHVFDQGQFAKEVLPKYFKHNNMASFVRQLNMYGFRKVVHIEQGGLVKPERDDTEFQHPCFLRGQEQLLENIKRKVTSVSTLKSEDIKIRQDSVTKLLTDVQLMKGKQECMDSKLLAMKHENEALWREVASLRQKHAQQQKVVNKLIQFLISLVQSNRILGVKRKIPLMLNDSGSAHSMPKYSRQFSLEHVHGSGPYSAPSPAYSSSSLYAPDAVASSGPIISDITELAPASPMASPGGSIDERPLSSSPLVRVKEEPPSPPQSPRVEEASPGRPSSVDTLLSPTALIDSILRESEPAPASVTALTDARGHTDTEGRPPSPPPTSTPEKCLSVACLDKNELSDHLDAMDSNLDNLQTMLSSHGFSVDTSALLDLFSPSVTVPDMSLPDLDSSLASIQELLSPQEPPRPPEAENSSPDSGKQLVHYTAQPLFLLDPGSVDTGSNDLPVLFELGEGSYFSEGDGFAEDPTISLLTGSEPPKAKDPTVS
# Outline: as §1
# ELF4 = ELF4 (Homo sapiens, UniProt Q99607 1-663); settings: protein: recombinant; tags: N-terminal GST; dsDNA, one strand shown
# ELF4, sequence (Q99607 whole entry): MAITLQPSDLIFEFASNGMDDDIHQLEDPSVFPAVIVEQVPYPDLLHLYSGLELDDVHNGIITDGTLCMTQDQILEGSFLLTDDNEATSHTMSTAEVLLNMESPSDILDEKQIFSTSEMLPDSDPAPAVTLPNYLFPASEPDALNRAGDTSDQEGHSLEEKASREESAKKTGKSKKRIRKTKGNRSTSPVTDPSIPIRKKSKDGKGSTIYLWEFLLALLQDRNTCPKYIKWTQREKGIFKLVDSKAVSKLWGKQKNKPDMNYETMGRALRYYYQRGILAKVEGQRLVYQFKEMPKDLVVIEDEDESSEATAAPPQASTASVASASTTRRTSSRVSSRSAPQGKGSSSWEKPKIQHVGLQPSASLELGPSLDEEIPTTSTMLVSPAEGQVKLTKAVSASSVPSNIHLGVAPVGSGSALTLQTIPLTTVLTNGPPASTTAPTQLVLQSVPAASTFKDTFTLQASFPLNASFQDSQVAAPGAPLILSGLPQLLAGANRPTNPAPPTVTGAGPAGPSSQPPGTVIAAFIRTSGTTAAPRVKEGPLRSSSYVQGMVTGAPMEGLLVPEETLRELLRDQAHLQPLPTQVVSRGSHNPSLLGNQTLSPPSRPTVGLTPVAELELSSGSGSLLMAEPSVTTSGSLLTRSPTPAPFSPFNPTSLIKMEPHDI
# Outline: as §1
# ELK4 = biological target: T2, ELK4 (Homo sapiens, UniProt P28324-2 1-405); settings: protein: recombinant; tags: N-terminal GST; dsDNA, one strand shown
# T2 sequence: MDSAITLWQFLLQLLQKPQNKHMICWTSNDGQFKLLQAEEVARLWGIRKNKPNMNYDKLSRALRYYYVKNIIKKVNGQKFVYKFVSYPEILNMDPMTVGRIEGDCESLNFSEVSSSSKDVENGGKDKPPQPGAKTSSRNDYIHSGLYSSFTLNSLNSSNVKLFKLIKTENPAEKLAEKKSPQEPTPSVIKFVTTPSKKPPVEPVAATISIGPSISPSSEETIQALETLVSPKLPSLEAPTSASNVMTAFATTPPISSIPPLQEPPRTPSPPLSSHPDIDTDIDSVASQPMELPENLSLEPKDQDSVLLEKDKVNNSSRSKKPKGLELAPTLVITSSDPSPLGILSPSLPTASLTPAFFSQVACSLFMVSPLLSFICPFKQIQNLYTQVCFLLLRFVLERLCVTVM
# Outline: as §1
# ETV2 = biological target: T3, ETV2 (Homo sapiens, UniProt O00321 1-342); settings: protein: recombinant; tags: N-terminal GST; dsDNA, one strand shown
# T3 sequence: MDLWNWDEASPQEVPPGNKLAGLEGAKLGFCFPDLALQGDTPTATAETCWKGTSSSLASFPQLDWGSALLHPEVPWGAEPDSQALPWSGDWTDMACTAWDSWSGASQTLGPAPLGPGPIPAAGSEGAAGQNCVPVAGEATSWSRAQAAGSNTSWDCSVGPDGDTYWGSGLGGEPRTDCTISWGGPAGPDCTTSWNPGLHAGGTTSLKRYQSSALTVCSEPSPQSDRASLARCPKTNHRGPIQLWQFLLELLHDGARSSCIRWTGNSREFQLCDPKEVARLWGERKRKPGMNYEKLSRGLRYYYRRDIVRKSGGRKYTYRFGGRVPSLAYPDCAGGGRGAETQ
# Outline: as §1
# ELF3 = biological target: T4, ELF3 (Homo sapiens, UniProt P78545 1-371); settings: protein: recombinant; tags: N-terminal GST; dsDNA, one strand shown
# T4 sequence: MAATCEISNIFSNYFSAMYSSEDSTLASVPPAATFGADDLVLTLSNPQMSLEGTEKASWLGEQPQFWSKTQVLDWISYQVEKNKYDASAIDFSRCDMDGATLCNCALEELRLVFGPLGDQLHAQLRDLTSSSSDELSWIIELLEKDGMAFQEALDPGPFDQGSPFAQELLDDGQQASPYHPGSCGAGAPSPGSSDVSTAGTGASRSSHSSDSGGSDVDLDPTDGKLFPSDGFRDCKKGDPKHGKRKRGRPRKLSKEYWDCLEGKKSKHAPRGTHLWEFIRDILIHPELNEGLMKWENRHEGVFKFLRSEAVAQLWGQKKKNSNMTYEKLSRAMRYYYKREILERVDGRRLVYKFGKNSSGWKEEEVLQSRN
# Outline: as §1
# CRX = CRX (Homo sapiens, UniProt O43186 1-299); settings: protein: recombinant; tags: N-terminal GST; dsDNA, one strand shown
# CRX, sequence (O43186 whole entry): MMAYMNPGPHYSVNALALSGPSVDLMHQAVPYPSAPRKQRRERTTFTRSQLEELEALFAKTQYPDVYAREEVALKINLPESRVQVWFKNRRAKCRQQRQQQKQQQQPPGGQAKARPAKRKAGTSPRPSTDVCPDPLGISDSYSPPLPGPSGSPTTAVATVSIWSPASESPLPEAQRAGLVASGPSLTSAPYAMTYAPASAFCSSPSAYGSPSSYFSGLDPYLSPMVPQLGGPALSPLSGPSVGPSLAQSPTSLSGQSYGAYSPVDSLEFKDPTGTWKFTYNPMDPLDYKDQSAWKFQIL
# Outline: as §1
# ETV1 = ETV1 (Homo sapiens, UniProt P50549 1-477); settings: protein: recombinant; tags: N-terminal GST; dsDNA, one strand shown
# ETV1, sequence (P50549 whole entry): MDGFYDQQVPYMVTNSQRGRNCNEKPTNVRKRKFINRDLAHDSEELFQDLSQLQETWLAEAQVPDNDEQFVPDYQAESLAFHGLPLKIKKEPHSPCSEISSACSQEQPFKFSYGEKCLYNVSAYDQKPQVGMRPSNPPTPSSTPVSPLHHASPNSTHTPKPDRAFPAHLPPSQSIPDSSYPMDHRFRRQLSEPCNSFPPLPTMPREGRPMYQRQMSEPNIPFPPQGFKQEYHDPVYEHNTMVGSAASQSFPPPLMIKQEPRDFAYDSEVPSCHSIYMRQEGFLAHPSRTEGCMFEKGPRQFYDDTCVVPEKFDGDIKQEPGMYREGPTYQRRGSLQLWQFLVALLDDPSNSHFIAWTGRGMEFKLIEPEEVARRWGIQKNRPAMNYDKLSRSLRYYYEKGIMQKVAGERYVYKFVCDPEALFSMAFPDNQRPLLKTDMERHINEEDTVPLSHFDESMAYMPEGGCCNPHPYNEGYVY
# Outline: as §1
# ERF = biological target: T5, ERF (Homo sapiens, UniProt P50548 1-548); settings: protein: recombinant; tags: N-terminal GST; dsDNA, one strand shown
# T5 sequence: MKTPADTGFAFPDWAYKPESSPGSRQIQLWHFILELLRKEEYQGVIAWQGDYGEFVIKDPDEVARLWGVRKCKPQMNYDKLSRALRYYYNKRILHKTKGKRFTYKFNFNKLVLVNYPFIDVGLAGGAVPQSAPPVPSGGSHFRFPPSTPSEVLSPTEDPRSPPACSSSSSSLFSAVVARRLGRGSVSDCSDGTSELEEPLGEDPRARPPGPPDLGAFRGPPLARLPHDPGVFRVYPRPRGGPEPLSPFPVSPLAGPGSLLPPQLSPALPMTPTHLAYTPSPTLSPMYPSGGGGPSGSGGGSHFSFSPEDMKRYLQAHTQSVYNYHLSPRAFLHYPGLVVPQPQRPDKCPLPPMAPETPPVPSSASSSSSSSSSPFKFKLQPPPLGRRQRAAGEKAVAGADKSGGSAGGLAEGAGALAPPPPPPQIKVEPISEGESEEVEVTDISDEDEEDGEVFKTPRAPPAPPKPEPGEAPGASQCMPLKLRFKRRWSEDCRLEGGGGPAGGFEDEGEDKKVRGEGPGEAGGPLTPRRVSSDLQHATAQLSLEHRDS
# Outline: as §1
# ETV3L = biological target: T6, ETV3L (Homo sapiens, UniProt Q6ZN32 1-361); settings: protein: recombinant; tags: N-terminal GST; dsDNA, one strand shown
# T6 sequence: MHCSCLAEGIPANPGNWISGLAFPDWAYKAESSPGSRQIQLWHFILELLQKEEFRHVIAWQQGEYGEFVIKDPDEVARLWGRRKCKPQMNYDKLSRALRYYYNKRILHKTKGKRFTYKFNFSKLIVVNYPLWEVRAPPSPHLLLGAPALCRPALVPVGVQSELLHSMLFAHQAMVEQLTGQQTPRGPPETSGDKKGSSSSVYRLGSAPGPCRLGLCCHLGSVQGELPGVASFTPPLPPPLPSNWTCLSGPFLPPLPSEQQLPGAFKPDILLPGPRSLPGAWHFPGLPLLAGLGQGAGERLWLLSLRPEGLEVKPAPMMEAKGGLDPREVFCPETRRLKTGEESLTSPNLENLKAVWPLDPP
# Outline: as §1
# ETS2 = biological target: T7, ETS2 (Homo sapiens, UniProt P15036 1-469); settings: protein: recombinant; tags: N-terminal GST; dsDNA, one strand shown
# T7 sequence: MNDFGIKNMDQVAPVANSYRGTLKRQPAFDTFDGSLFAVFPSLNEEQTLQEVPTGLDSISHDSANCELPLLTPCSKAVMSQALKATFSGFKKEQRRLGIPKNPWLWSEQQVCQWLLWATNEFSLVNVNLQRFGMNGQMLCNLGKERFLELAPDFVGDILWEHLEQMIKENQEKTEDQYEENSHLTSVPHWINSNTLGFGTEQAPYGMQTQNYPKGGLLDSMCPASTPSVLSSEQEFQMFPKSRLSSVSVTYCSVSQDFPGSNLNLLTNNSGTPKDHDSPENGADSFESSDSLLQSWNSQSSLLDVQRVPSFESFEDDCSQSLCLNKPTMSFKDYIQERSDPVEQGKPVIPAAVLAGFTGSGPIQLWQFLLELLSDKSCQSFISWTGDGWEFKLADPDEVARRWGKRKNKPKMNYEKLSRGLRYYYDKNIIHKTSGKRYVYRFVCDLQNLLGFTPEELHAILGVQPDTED
# Outline: as §1
# SPDEF = biological target: T8, SPDEF (Homo sapiens, UniProt O95238 1-335); settings: protein: recombinant; tags: N-terminal GST; dsDNA, one strand shown
# T8 sequence: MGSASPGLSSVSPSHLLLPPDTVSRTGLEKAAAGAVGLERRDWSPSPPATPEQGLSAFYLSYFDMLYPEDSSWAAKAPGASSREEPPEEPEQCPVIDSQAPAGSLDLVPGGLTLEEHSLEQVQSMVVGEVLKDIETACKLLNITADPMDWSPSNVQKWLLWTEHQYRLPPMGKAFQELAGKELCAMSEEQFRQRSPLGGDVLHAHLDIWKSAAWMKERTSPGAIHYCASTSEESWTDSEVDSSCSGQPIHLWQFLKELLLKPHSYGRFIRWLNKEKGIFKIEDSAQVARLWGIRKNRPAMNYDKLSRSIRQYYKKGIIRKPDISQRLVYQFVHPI
# Outline: as §1
# ETV7 = biological target: T9, ETV7 (Homo sapiens, UniProt Q9Y603 1-341); settings: protein: recombinant; tags: N-terminal GST; dsDNA, one strand shown
# T9 sequence: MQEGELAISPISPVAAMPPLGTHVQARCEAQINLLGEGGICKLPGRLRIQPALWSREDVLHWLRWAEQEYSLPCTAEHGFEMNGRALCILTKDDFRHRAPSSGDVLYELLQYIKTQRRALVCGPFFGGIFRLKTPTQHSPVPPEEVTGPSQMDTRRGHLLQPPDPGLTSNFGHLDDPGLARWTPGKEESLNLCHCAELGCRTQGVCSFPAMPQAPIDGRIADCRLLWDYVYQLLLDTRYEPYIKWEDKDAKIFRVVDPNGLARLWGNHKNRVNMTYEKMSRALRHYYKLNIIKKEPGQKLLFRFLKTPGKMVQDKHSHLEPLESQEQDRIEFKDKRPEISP
# Outline: as §1
# ELF5 = biological target: T10, ELF5 (Homo sapiens, UniProt Q9UKW6-2 1-255); settings: protein: recombinant; tags: N-terminal GST; dsDNA, one strand shown
# T10 sequence: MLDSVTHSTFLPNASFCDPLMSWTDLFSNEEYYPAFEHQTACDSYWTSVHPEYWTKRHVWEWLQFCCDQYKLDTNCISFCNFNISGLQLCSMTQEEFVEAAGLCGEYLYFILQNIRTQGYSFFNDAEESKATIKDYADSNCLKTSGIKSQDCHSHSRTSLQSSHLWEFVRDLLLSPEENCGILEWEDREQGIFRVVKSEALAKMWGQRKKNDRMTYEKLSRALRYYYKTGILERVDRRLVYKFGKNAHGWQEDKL
# Outline: as §1
# ETV3 = biological target: T11, ETV3 (Homo sapiens, UniProt P41162-2 1-143); settings: protein: recombinant; tags: N-terminal GST; dsDNA, one strand shown
# T11 sequence: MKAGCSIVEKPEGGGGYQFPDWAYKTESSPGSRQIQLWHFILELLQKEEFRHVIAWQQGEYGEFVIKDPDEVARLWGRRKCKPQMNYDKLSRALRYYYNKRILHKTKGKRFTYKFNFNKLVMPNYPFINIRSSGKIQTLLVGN
# Outline: as §1
# ETV6 = ETV6 (Homo sapiens, UniProt P41212 1-452); settings: protein: recombinant; tags: N-terminal GST; dsDNA, one strand shown
# ETV6, sequence (P41212 whole entry): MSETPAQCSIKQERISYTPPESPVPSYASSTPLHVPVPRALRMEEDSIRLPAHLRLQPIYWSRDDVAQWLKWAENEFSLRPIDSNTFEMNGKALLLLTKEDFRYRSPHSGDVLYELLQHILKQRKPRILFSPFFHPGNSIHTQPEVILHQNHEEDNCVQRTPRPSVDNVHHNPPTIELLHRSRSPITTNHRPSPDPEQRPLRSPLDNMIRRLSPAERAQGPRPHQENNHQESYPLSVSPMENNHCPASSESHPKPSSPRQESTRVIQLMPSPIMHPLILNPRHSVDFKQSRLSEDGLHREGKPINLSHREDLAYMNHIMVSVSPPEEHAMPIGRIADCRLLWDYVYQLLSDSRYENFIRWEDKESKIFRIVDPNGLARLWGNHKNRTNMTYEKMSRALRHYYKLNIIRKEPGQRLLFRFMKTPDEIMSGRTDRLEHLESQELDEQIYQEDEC
# Outline: as §1
Sequence,binding signal (FEV),binding signal (ETV5),binding signal (HSF1),binding signal (ELF4),binding signal (ELK4),binding signal (ETV2),binding signal (ELF3),binding signal (CRX),binding signal (ETV1),binding signal (ERF),binding signal (ETV3L),binding signal (ETS2),binding signal (SPDEF),binding signal (ETV7),binding signal (ELF5),binding signal (ETV3),binding signal (ETV6)
TAAAGA,"1.09 fold enrichment (6-mer frequency, TF over GST control)","1.07 fold enrichment (6-mer frequency, TF over GST control)","1.56 fold enrichment (6-mer frequency, TF over GST control)","1.07 fold enrichment (6-mer frequency, TF over GST control)","1.11 fold enrichment (6-mer frequency, TF over GST control)","1.13 fold enrichment (6-mer frequency, TF over GST control)","1.2 fold enrichment (6-mer frequency, TF over GST control)","1.85 fold enrichment (6-mer frequency, TF over GST control)","1.11 fold enrichment (6-mer frequency, TF over GST control)","1.23 fold enrichment (6-mer frequency, TF over GST control)","1.12 fold enrichment (6-mer frequency, TF over GST control)","1.08 fold enrichment (6-mer frequency, TF over GST control)","1.04 fold enrichment (6-mer frequency, TF over GST control)","1.08 fold enrichment (6-mer frequency, TF over GST control)","1.05 fold enrichment (6-mer frequency, TF over GST control)","1.08 fold enrichment (6-mer frequency, TF over GST control)","1.06 fold enrichment (6-mer frequency, TF over GST control)"
AAGGTA,"1.02 fold enrichment (6-mer frequency, TF over GST control)","1.11 fold enrichment (6-mer frequency, TF over GST control)","1.11 fold enrichment (6-mer frequency, TF over GST control)","1.1 fold enrichment (6-mer frequency, TF over GST control)","1.14 fold enrichment (6-mer frequency, TF over GST control)","1.07 fold enrichment (6-mer frequency, TF over GST control)","1.16 fold enrichment (6-mer frequency, TF over GST control)","1.05 fold enrichment (6-mer frequency, TF over GST control)","1.11 fold enrichment (6-mer frequency, TF over GST control)","1.05 fold enrichment (6-mer frequency, TF over GST control)","1.14 fold enrichment (6-mer frequency, TF over GST control)","1.11 fold enrichment (6-mer frequency, TF over GST control)","1.16 fold enrichment (6-mer frequency, TF over GST control)","1.18 fold enrichment (6-mer frequency, TF over GST control)","1.06 fold enrichment (6-mer frequency, TF over GST control)","1.09 fold enrichment (6-mer frequency, TF over GST control)","1.19 fold enrichment (6-mer frequency, TF over GST control)"

# Source: paper PMC7862700, “An all-to-all approach to the identification of sequence-specific readers for epigenetic DNA modifications on cytosine”
